CYP2C19 inh = blocks human cytochrome P450 2C19; inhibition, % at 5 µM; P33261; CYP2C19 Supersomes, luciferin-H EGE luminescence, 30 min; AID 778; 96,000 tested, 21% active;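 active = CYP2C19 inhibition above a set limit at 5 µM in the primary screen, cut at about 50% in these data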
CYP2C9 act = CYP2C9 (human) activation; P11712; recombinant CYP2C9, luciferin-H conversion, luminescence; hits give high values; factor 1 = untreated enzyme, 0 = blocked; activation factor at 5 µM; 96,000 tested, 1.4% active; AID 1024;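 active = activation factor of 2 or more for CYP2C9 at a 5 µM dose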
Target sequence (P11712 whole entry, looked up): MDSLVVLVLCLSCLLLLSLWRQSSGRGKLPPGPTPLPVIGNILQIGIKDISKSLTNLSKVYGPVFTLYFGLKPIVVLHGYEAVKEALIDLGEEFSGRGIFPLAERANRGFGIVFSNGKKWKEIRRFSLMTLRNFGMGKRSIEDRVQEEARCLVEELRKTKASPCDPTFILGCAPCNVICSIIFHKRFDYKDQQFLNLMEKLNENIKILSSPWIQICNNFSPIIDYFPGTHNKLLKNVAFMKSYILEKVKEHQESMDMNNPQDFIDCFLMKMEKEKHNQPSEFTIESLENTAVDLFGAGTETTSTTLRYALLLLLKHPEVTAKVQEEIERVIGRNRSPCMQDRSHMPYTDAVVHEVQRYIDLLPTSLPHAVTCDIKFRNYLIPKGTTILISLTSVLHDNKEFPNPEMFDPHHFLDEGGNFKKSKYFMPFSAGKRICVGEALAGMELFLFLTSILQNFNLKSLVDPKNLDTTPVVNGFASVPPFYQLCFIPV
CYP2C9 inhib = blocks human cytochrome P450 2C9. P11712. inhibition, % at 5 µM. CYP2C9 Supersomes, luciferin-H conversion, luminescence. 96,000 tested, 20% active;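 active = blocking of liver enzyme CYP2C9 beyond about 50% at 5 µM, limit read from the data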
Cav3 T inh = inhibitors of human Cav3.2 T-type calcium channel. O95180. AID 449739. B-score at 10 µM. Cav3.2-expressing cells, Fluo-4 calcium fluorescence FDSS; hits give low values. 100,000 tested, 4% active;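 active = single-dose well whose peak fluorescence ratio is a statistical outlier from its plate by either plate-standardised score or position-corrected B-score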
CYP2C19 activ = cytochrome P450 2C19 (human) activation | 96,000 tested, under 10 active | recombinant CYP2C19, luciferin-H EGE luminescence; hits give high values; 0 = fully inhibited enzyme, 1 = untreated enzyme | activation factor at 5 µM;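 active = activation factor of at least 2 at 5 µM in the primary screen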
A number is an active result. Most compounds without a hit are left out; they make up all but 27% or so of the library.

For CCOC(=O)CNC(=O)C1CCCN(c2ncccn2)C1 (configuration not stated) the results were CYP2C19 inh inactive, CYP2C9 act inactive, CYP2C9 inhib inactive, Cav3 T inh inactive and CYP2C19 activ inactive.
Screening c1coc(Cn2c(SCc3nc4ccccc4[nH]3)nnc2-c2cccs2)c1 returned CYP2C19 inh 98, CYP2C9 act inactive, CYP2C9 inhib 92, Cav3 T inh inactive and CYP2C19 activ inactive.
`COc1ccc2[nH]c(=O)c(CN(CCO)C(=O)c3ccccc3F)cc2c1` gave CYP2C19 inh inactive, CYP2C9 act inactive, CYP2C9 inhib inactive, Cav3 T inh inactive and CYP2C19 activ inactive.
`Cc1cccc(N2CCN(S(=O)(=O)c3ccc4c(c3)CCN4C(=O)CCC(=O)O)CC2C)c1` (configuration not stated) gave CYP2C19 inh inactive, CYP2C9 act inactive, CYP2C9 inhib inactive, Cav3 T inh inactive and CYP2C19 activ inactive.
For Cn1c(CNc2cccc(Cl)c2)nnc1SCC(=O)OC1CCCCC1 the results were CYP2C19 inh 79, CYP2C9 act inactive, CYP2C9 inhib 81, Cav3 T inh -8.5 and CYP2C19 activ inactive.
For COc1ccc(C)cc1NC(=O)CSc1nnc(CC(=O)Nc2cccc(C(F)(F)F)c2)n1C the results were CYP2C19 inh inactive, CYP2C9 act inactive, CYP2C9 inhib inactive, Cav3 T inh inactive and CYP2C19 activ inactive.
O=C(N/N=C/c1ccc([N+](=O)[O-])s1)c1cccc(Br)c1 was read as Cav3 T inh inactive.
COc1ccc(C(=O)Nc2oc(-c3ccccc3)c(-c3ccccc3)c2C#N)cc1 was read as CYP2C19 inh inactive, CYP2C9 act inactive, CYP2C9 inhib 77, Cav3 T inh -7 and CYP2C19 activ inactive.
For Nc1nc(NCc2ccccc2)nc(-c2ccccc2)n1 the results were CYP2C19 inh 80, CYP2C9 act inactive, CYP2C9 inhib 78, Cav3 T inh inactive and CYP2C19 activ inactive.
For CCCc1cc(C(N)=O)c(NC(=O)c2ccoc2C)s1 the results were CYP2C19 inh 67, CYP2C9 act inactive, CYP2C9 inhib 88, Cav3 T inh inactive and CYP2C19 activ inactive.
O=c1cc(-c2ccc3c(c2)OCO3)oc2ccccc12 was read as CYP2C19 inh inactive, CYP2C9 act inactive, CYP2C9 inhib inactive, Cav3 T inh inactive and CYP2C19 activ inactive.
For Cc1cc(/C=C(\C#N)C(=O)NCc2cccs2)c(C)n1-c1ccccc1F the results were CYP2C19 inh inactive, CYP2C9 act inactive, CYP2C9 inhib inactive, Cav3 T inh -4.8 and CYP2C19 activ inactive.
`O=C(NCC1CCCO1)c1ccc(N2CCCCC2)nc1` (configuration not stated) gave CYP2C19 inh inactive, CYP2C9 act inactive, CYP2C9 inhib inactive, Cav3 T inh inactive and CYP2C19 activ inactive.
Screening Cn1c(=O)c2c(nc(SCc3ccccc3)n2Cc2ccc(Cl)cc2)n(C)c1=O returned Cav3 T inh -4.4.
`O=C(O)CCC(=O)Nc1ccc(C(=O)OC2CCCCC2)cc1` gave CYP2C19 inh inactive, CYP2C9 act inactive, CYP2C9 inhib inactive, Cav3 T inh inactive and CYP2C19 activ inactive.
Screening CCN(CC)S(=O)(=O)c1cccc(NC(=O)COC(=O)CCc2nc3ccccc3s2)c1 returned CYP2C19 inh inactive, CYP2C9 act 2.3, CYP2C9 inhib inactive, Cav3 T inh inactive and CYP2C19 activ inactive.
Cc1cc(C)c(S(=O)(=O)N(CC(=O)N2CCOCC2)C2CCCCC2)c(C)c1 was read as CYP2C19 inh inactive, CYP2C9 act inactive, CYP2C9 inhib 75.0, Cav3 T inh inactive and CYP2C19 activ inactive.
For O=C(CSc1nnnn1Cc1ccccc1)Nc1ccc2c(c1)OCO2 the results were CYP2C19 inh inactive, CYP2C9 act inactive, CYP2C9 inhib inactive, Cav3 T inh inactive and CYP2C19 activ inactive.
`CC(C)(C)n1nc2c(c1NC(=O)COc1ccc(Cl)cc1)CSC2` gave CYP2C19 inh 67, CYP2C9 act inactive, CYP2C9 inhib 86, Cav3 T inh -4.4 and CYP2C19 activ inactive.
For Cc1cc(C)cc(N2CC(c3nc4ccccc4n3C)CC2=O)c1 (configuration not stated) the results were CYP2C19 inh inactive, CYP2C9 act inactive, CYP2C9 inhib inactive, Cav3 T inh inactive and CYP2C19 activ inactive.
For CN1CCN(c2ccc([N+](=O)[O-])cc2/C=N/NC(=O)c2ccc(F)cc2)CC1 the results were CYP2C19 inh 64, CYP2C9 act inactive, CYP2C9 inhib 58 and CYP2C19 activ inactive.
CCOc1cc(C2C(C(=O)c3ccccc3)=C(C(=O)OC)Nc3nnnn32)ccc1O (configuration not stated) was read as CYP2C19 inh inactive, CYP2C9 act inactive, CYP2C9 inhib inactive, Cav3 T inh inactive and CYP2C19 activ inactive.
For CCOc1ccc(NC(=O)C2CCN(c3nnnn3-c3ccccc3)CC2)cc1 the results were Cav3 T inh inactive.
Screening Cc1ccnc(SCCn2c(N3CC(C)CC(C)C3)nc3c2c(=O)n(C)c(=O)n3C)n1 (configuration not stated) returned CYP2C19 inh inactive, CYP2C9 act inactive, CYP2C9 inhib inactive, Cav3 T inh inactive and CYP2C19 activ inactive.
Screening O=C(Nc1ccc(Oc2ccccc2)cc1)C1CCCN(c2ncccn2)C1 (configuration not stated) returned CYP2C19 inh inactive, CYP2C9 act inactive, CYP2C9 inhib inactive and CYP2C19 activ inactive.
Cc1ccc(NC(=O)c2c(C(F)(F)F)nn(C)c2SCc2ccc(Cl)cc2)cc1C was read as CYP2C19 inh 65, CYP2C9 act inactive, CYP2C9 inhib 100, Cav3 T inh inactive and CYP2C19 activ inactive.
Screening Cc1c(NC(=O)c2ccc(F)c(S(=O)(=O)N3CCOCC3)c2)c(=O)n(-c2ccccc2)n1C returned CYP2C19 inh inactive, CYP2C9 act inactive, CYP2C9 inhib inactive, Cav3 T inh inactive and CYP2C19 activ inactive.
Screening COC(=O)Cn1ncc2c(C)n(Cc3ccccc3)c(C)c2c1=O returned CYP2C19 inh 84, CYP2C9 act inactive, CYP2C9 inhib inactive, Cav3 T inh inactive and CYP2C19 activ inactive.
For CC(C)(C)c1cc(NC(=O)CCSc2nnc3ccccn23)cc(C(C)(C)C)c1 the results were Cav3 T inh inactive.
Screening COC(=O)Sc1nc(N2CCOCC2)c2c(c1C#N)CC(C)(C)OC2 returned CYP2C19 inh 62.5, CYP2C9 act inactive, CYP2C9 inhib 83.0, Cav3 T inh inactive and CYP2C19 activ inactive.
Screening Cc1ccccc1Cn1cnc2c(NS(C)(=O)=O)c(C)c(C)cc21 returned CYP2C19 inh inactive, CYP2C9 act inactive, CYP2C9 inhib inactive, Cav3 T inh inactive and CYP2C19 activ inactive.
For CCOC(=O)c1ccc(NC(=O)CSc2nnc(CNc3ccc(OC)cc3)n2C)cc1 the results were CYP2C19 inh inactive, CYP2C9 act inactive, CYP2C9 inhib inactive and CYP2C19 activ inactive.
Screening CCn1c(SCC(=O)N2CCc3ccccc32)nc2c(c1=O)SC(C)C2 (configuration not stated) returned CYP2C19 inh inactive, CYP2C9 act inactive, CYP2C9 inhib 92.8 and CYP2C19 activ inactive.
For CCCCC(=O)Nc1ccc(C(=O)N2CCC(C(=O)OCC)CC2)cc1 the results were CYP2C19 inh 68, CYP2C9 act inactive, CYP2C9 inhib 54, Cav3 T inh inactive and CYP2C19 activ inactive.
Screening CC1CCCCC1NS(=O)(=O)c1ccc(S(=O)(=O)N2CCCC2)cc1 (configuration not stated) returned CYP2C19 inh 79, CYP2C9 act inactive, CYP2C9 inhib 79, Cav3 T inh inactive and CYP2C19 activ inactive.

Screens as filed in PubChem.
